An excerpt weighted towards active compounds, which were near 1.8% of everything screened.
HDAC3 inh: human HDAC3 inhibition; O15379; inhibition, % at 8.3 µM; 320,000 tested, 0.15% active; AID 2718; recombinant HDAC3, fluorogenic peptide/trypsin coupled, fluorescence; in the data active means inhibition above about 26%, passing the limit was not always enough; inconclusive means no clear call, values can overlap the other calls
Neddylation inh: blocks human cullin neddylation. P61081+Q13564. TR-FRET cullin neddylation, biochemical. inhibition, % at 25 µM. 360,000 tested, 0.58% active; in the data active means inhibition above about 36%
GRK2 inh: inhibitors of human GRK2 displacing RNA aptamer; P25098; bead flow cytometry, FAM-aptamer displacement from GRK2; inhibition of aptamer binding, % at 10 µM; 330,000 tested, 0.59% active; AID 488847;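 active means inhibition of aptamer binding above 40%, roughly 3 SD of noise, on plates passing a quality check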;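 further: median bead fluorescence of bound FAM aptamer so fluorescent compounds give negative values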
Target sequence (P25098 whole entry, looked up): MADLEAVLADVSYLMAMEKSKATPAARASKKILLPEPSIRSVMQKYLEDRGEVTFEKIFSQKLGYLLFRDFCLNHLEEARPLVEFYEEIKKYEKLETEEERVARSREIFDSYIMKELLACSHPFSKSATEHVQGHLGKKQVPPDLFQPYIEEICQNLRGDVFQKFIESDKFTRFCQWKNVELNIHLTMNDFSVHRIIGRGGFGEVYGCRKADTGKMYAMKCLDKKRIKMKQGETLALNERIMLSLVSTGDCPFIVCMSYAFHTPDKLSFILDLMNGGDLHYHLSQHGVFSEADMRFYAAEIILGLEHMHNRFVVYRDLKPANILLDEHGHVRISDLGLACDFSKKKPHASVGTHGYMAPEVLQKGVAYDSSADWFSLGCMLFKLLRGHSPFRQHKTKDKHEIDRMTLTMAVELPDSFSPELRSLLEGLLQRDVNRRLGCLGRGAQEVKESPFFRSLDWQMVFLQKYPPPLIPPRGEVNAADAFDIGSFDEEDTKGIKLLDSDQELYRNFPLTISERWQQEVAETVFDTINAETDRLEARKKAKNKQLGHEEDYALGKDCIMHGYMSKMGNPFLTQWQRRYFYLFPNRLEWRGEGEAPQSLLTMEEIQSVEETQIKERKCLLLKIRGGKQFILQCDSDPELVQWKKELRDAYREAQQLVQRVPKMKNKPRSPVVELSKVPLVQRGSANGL
H9c2 protect: protects H9c2 cardiomyocytes from peroxide injury. H2O2 injury protection, ATPLite, 2 h. protection from H2O2 cell death, % at 20 µM. 360,000 tested, 0.63% active;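 active means compounds giving at least 50% protection of heart cells from peroxide-induced death in the single-dose screen, raw or plate-pattern-corrected value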;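 further: 0% = DMSO wells with peroxide and 100% = DMSO wells without peroxide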
An asterisk follows results filed as active.

`COc1cc(OC)cc(-n2c3nc4ccccc4nc3c3c(=O)n(CC4CCCO4)cnc32)c1` (stereo not drawn) gave HDAC3 inh -5 and GRK2 inh 0.
`Cc1cc(C(=O)CN2c3cccc4cccc(c34)S2(=O)=O)c(C)n1C` gave HDAC3 inh -3, Neddylation inh 11, GRK2 inh 3 and H9c2 protect 14.
O=C(CN1C(=O)/C(=C/c2ccco2)SC1=S)NC1CCS(=O)(=O)C1 (stereo not drawn) was read as HDAC3 inh 6, Neddylation inh 0, GRK2 inh 45* and H9c2 protect 2.
Screening C=CCn1cnc2c(c1=O)c1nc3ccccc3nc1n2/N=C/c1cc(OC)c(OC)c(OC)c1 returned HDAC3 inh -7, Neddylation inh -24, GRK2 inh 1 and H9c2 protect 65*.
`COc1ccccc1N1CCN(/N=C/c2ccc([N+](=O)[O-])cc2)CC1` gave HDAC3 inh 5, Neddylation inh -30, GRK2 inh 1 and H9c2 protect -11.
Screening C=CCn1cnc2c(c1=O)c1nc3ccccc3nc1n2/N=C/c1ccccn1 returned Neddylation inh 24 and H9c2 protect 98*.
O=C1[C@H]2[C@@H](c3ccccc3)N[C@]3(CCCN(Cc4ccc(C(F)(F)F)cc4)C3=O)[C@H]2C(=O)N1Cc1ccccc1 was read as Neddylation inh -2 and H9c2 protect 25.
Screening CCOC1=C2CN(S(=O)(=O)c3ccc(C)cc3)C(c3cccc(Cl)c3)CC2N(S(=O)(=O)c2ccc(Cl)cc2)C(c2ccccc2)C1 (stereo not drawn) returned Neddylation inh -11.
For N#CCc1ccc(C(=O)c2ccccc2F)s1 the results were HDAC3 inh -8, Neddylation inh -29, GRK2 inh 0 and H9c2 protect 0.
For CCCCN(Cc1nc2ccccc2c(=O)[nH]1)C(=O)CN1C(=O)NC2(CCCCC2)C1=O the results were HDAC3 inh 7, Neddylation inh 5, GRK2 inh 4 and H9c2 protect 83*.
Screening C=CCOC(=O)C1=C[C@H](c2cn(C(C)=O)c3ccccc23)C[C@H](OCc2ccc(CO)cc2)O1 returned HDAC3 inh 9, Neddylation inh -17, GRK2 inh 0 and H9c2 protect 51*.
Screening Cc1nc(N2CCN(S(=O)(=O)c3cccc4nonc34)CC2)c2c3c(sc2n1)CCCC3 returned Neddylation inh -21, GRK2 inh 0 and H9c2 protect 49*.
CCCN1C(=O)/C(=C/c2c(N3CCNC(=O)C3CC(=O)OCC)nc3c(C)cccn3c2=O)SC1=S (stereo not drawn) was read as Neddylation inh -138, GRK2 inh 0 and H9c2 protect 63*.
O=C(C[C@H]1C/C=C/CC[C@H](Cc2ccc(F)cc2)C(=O)O[C@H](c2ccccc2)CNC1=O)NCCO was read as HDAC3 inh -4, Neddylation inh 6, GRK2 inh 0 and H9c2 protect -3.
Clc1ccc(-n2ncc3c(N4CCCCCC4)ncnc32)cc1 was read as HDAC3 inh 2, Neddylation inh -12, GRK2 inh 0 and H9c2 protect -33.
Screening CC1CN(c2nn3c(=O)c4ccccc4nc3c3ccccc23)CC(C)O1 (stereo not drawn) returned HDAC3 inh -2, Neddylation inh 26, GRK2 inh 2 and H9c2 protect 65*.
COc1ccc(NC(=O)CN(C)C(=O)CCNS(=O)(=O)c2ccc(Br)cc2)cc1 was read as HDAC3 inh 4, Neddylation inh -5, GRK2 inh 0 and H9c2 protect -6.
Screening CC(C)C[C@H](NC(=O)c1nc[nH]c1C(=O)NCc1ccc(CNC(=O)OC(C)(C)C)cc1)C(=O)OC(C)(C)C returned HDAC3 inh 35*, Neddylation inh -8, GRK2 inh 1 and H9c2 protect -2.
CCCCc1nnc(SC(C)C(=O)Nc2nccs2)n1C (stereo not drawn) was read as HDAC3 inh -19, Neddylation inh 4, GRK2 inh 3 and H9c2 protect 5.
`CC(=O)c1cccc(NC(=O)CCn2c(=S)oc3ccccc32)c1` gave HDAC3 inh 2, Neddylation inh -60, GRK2 inh 0 and H9c2 protect 1.
`N#CC(C#N)=C(N)CSc1cccc[n+]1[O-]` gave HDAC3 inh -1, Neddylation inh -14, GRK2 inh 0 and H9c2 protect 3.
Screening COc1ccc2nc(-c3ccccn3)[nH]c2c1 returned HDAC3 inh -4, Neddylation inh 43*, GRK2 inh 0 and H9c2 protect -13.
Screening N#C/C(C(=O)N1CCCCC1)=C1/N=C(N)c2ccccc21 returned HDAC3 inh -2, Neddylation inh -12, GRK2 inh 100* and H9c2 protect 10.
O=C(O)CCCCCCCCCCCNC(=O)NC12CC3CC(CC(C3)C1)C2 was read as HDAC3 inh 0, Neddylation inh 5, GRK2 inh 3 and H9c2 protect 16.
For CCOc1ccc(/C=N/Nc2cc(C)nc(N3CCOCC3)n2)cc1 the results were HDAC3 inh 6, Neddylation inh -1, GRK2 inh 1 and H9c2 protect 2.
Cc1ccc(NC(=O)c2cc(=O)c3ccccc3o2)cc1S(=O)(=O)N1CCOCC1 was read as HDAC3 inh 4, Neddylation inh -25, GRK2 inh 0 and H9c2 protect 60*.
O=C1COc2ccc(NC(=O)c3ccccc3C(=O)O)cc2N1 was read as HDAC3 inh -2, Neddylation inh -12, GRK2 inh 0 and H9c2 protect 2.
Screening C=CCNC(=O)c1onc(CSc2ccccc2)c1C(=O)NCC=C returned HDAC3 inh 2, Neddylation inh 4, GRK2 inh 1 and H9c2 protect 1.
For COc1cc(-c2cnc3c(NC=O)cc(-c4cccnc4)cn23)cc(OC)c1OC the results were Neddylation inh 9 and H9c2 protect 76*.
`COc1ccc2nc(CC(C)(C)CC(=O)O)c[n+]([O-])c2c1` gave HDAC3 inh -12, Neddylation inh 51*, GRK2 inh 0 and H9c2 protect 7.
O=C(CSc1nc2ccccc2s1)N/N=C/c1cc([N+](=O)[O-])ccc1O was read as HDAC3 inh 2, Neddylation inh -14, GRK2 inh 1 and H9c2 protect 53*.
`O=C(CN1c2cccc3cccc(c23)S1(=O)=O)N1CCOCC1` gave HDAC3 inh -3, Neddylation inh 47*, GRK2 inh 3 and H9c2 protect 7.
`COC(=O)CC1(C(=O)OC)Oc2ccccc2C(=O)N1c1ccc(F)cc1F` (stereo not drawn) gave HDAC3 inh 3, Neddylation inh 3, GRK2 inh 1 and H9c2 protect 7.
For CCS(=O)(=O)N1Cc2ccccc2CC1C(=O)NCCc1ccccc1 (stereo not drawn) the results were HDAC3 inh -4, Neddylation inh -1, GRK2 inh 0 and H9c2 protect -2.
For COc1cc(C(=O)NNC(=O)COc2cccc(F)c2)ccc1OCC(=O)N1CCOCC1 the results were HDAC3 inh -4, Neddylation inh -16, GRK2 inh 1 and H9c2 protect 2.
Screening COC(=O)c1cc(NC(=O)c2cc3ccccc3o2)cc(C(=O)OC)c1 returned HDAC3 inh -4, Neddylation inh -2, GRK2 inh 2 and H9c2 protect 89*.

Screening results: PubChem BioAssay, several laboratories
